Measured values as given in ChEMBL document CHEMBL3988442, “University of Dundee, Small-Polar-MMV Screening Library” (2021).
For some assays here: Potency and affinity values are given separately.

Experiments:
Parameters in all cases: scale not given: direction of the effect not stated beside the values
[1] = target: Protein translocase subunit SecA (Escherichia coli (strain K12)) (UniProt P10408); test: Assay to Identify E. coli SecA ATPase Inhibitors; type: functional; conditions: 30 µM
[2] = target: T1, Ubiquitin-activating enzyme e1, putative (Leishmania donovani (strain BPK282A1)) (UniProt E9BSI1); test: Leishmania donovani Ubiquitin Activating Enzyme (LdE1); type: functional; conditions: 30 µM
T1 sequence (whole entry): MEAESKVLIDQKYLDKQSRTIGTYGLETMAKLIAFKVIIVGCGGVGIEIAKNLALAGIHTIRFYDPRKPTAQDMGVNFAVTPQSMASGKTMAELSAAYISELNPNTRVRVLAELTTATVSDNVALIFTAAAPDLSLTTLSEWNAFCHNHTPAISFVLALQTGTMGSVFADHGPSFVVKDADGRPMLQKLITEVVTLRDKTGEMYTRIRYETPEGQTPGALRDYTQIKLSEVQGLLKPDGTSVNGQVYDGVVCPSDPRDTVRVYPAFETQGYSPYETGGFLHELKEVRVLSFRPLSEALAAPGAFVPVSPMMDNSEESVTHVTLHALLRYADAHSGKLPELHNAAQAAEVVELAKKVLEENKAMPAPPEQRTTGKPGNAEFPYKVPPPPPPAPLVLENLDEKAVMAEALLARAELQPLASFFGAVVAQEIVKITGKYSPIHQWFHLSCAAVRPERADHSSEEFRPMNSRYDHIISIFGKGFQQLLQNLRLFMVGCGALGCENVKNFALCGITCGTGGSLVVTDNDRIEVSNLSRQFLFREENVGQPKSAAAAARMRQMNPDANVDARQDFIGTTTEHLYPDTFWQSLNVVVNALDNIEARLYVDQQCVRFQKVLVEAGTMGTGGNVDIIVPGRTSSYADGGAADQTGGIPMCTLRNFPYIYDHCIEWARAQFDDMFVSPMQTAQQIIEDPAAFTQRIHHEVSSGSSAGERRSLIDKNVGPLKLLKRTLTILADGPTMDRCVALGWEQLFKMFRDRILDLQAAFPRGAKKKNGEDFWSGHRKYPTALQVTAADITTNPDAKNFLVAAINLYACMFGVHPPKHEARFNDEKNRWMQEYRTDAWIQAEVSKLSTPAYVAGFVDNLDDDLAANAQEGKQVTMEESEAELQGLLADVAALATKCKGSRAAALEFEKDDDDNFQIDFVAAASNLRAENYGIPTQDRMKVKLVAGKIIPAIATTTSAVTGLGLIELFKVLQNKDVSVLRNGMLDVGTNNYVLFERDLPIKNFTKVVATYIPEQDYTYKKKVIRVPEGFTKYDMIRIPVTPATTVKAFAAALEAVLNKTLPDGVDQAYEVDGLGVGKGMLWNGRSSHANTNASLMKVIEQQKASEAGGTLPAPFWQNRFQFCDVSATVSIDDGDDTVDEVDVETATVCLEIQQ

[3] = target: AMP-activated protein kinase, AMPK (Homo sapiens) (UniProt P54646+O43741+P54619+Q9UGJ0+Q9Y478+Q13131+Q9UGI9); test: AMP-dependent Kinase enzyme assay. An in vitro enzyme assay that detects ADP turnover that is directly proportional to AMPK activity. This uses naive AMPK that is activated during the assay with MK-8722; type: functional; conditions: 30 µM
[4] = target: Sialic acid-binding Ig-like lectin 9 (Homo sapiens) (UniProt Q9Y336); test: Hs-Siglec9 ALPHAscreen SOP 20170721; conditions: 10 µM
[5] = tested on: Trypanosoma cruzi; test: Trypanosoma cruzi phosphomannomutase and mannose-1-phosphate guanylyltransferase assay; type: functional; conditions: 10 µM
[6] = target: T2, Arginase-2, mitochondrial (Homo sapiens) (UniProt P78540); test: in vitro enzyme assay to detect the production of urea directly proportional to the activity of Arginase II; type: functional; conditions: 33.3 µM; note: in the data most compounds retested in dose-response had high values
T2 sequence (whole entry): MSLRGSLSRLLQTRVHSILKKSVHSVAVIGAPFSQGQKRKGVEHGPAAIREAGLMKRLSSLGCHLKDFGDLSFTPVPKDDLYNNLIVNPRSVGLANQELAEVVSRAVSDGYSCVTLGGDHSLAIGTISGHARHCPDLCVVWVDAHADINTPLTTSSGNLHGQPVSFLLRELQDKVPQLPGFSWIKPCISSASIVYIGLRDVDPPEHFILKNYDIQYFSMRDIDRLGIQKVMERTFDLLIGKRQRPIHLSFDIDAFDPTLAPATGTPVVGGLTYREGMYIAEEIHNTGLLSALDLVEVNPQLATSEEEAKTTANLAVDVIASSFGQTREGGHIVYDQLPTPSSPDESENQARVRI

[7] = target: T3, Proteasome subunit beta (Trypanosoma cruzi) (UniProt O96673); test: Trypanosoma cruzi proteasome chymotrypsin-like activity (TcProtChymo) assay.; note: in the data most compounds retested in dose-response had high values; type: functional; conditions: 9.37 µM
T3 sequence (whole entry): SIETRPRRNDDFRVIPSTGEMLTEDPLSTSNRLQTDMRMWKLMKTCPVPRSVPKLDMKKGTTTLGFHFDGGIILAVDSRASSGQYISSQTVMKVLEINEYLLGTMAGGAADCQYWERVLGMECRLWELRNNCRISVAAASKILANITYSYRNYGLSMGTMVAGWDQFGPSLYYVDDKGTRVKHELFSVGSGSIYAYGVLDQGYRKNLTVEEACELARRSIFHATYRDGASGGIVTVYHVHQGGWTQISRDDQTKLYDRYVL

[8] = organism: Homo sapiens; test: To identify inhibition of the IFN signalling (Jak-Stat) pathway via expression of an eGFP reporter gene under the control of an IFN-stimulated response element (ISRE) containing MxA promoter.; type: functional; conditions: 30 µM
[9] = target: T4, Tyrosyl-tRNA synthetase, putative (Trypanosoma cruzi (strain CL Brener)) (UniProt Q4DSP6); test: Trypanosoma cruzi tyrosyl tRNA synthetase (TcYRS) _High Tyrosine SOP; type: functional; conditions: 30 µM; note: in the data most compounds retested in dose-response had high values
T4 sequence (whole entry): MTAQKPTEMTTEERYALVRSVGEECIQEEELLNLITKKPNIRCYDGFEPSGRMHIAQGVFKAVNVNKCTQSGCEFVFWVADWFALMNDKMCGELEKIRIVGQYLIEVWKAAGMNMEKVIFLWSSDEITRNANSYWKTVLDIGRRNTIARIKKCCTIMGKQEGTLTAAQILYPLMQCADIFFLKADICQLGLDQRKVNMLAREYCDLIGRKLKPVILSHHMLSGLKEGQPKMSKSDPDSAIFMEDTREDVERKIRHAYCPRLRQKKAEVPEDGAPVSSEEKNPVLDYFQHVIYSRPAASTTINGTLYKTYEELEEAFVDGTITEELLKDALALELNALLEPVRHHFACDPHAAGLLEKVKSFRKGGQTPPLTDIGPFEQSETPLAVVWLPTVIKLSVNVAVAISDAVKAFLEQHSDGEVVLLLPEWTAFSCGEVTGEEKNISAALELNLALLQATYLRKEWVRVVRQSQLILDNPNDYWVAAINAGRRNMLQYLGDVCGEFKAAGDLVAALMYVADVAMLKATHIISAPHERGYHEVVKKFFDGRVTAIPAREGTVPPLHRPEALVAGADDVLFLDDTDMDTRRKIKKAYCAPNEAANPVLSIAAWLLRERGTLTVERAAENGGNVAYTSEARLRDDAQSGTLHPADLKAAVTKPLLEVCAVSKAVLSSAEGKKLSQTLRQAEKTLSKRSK

[10] = target: T4, Tyrosyl-tRNA synthetase, putative (Trypanosoma cruzi (strain CL Brener)); test: Trypanosoma cruzi tyrosyl tRNA synthetase (TcYRS) SOP; type: functional; conditions: 30 µM
[11] = target: Chromo domain-containing protein 1 (Saccharomyces cerevisiae (strain ATCC 204508 / S288c) (Baker's yeast)) (UniProt P32657); test: ScCHD-1 Enzyme Inhibition Assay; type: functional; conditions: 30 µM; note: in the data most compounds retested in dose-response had high values
Chain of Chromo domain-containing protein 1 (Saccharomyces cerevisiae (strain ATCC 204508 / S288c) (Baker's yeast)) (P32657 whole entry, the tested form may be a part): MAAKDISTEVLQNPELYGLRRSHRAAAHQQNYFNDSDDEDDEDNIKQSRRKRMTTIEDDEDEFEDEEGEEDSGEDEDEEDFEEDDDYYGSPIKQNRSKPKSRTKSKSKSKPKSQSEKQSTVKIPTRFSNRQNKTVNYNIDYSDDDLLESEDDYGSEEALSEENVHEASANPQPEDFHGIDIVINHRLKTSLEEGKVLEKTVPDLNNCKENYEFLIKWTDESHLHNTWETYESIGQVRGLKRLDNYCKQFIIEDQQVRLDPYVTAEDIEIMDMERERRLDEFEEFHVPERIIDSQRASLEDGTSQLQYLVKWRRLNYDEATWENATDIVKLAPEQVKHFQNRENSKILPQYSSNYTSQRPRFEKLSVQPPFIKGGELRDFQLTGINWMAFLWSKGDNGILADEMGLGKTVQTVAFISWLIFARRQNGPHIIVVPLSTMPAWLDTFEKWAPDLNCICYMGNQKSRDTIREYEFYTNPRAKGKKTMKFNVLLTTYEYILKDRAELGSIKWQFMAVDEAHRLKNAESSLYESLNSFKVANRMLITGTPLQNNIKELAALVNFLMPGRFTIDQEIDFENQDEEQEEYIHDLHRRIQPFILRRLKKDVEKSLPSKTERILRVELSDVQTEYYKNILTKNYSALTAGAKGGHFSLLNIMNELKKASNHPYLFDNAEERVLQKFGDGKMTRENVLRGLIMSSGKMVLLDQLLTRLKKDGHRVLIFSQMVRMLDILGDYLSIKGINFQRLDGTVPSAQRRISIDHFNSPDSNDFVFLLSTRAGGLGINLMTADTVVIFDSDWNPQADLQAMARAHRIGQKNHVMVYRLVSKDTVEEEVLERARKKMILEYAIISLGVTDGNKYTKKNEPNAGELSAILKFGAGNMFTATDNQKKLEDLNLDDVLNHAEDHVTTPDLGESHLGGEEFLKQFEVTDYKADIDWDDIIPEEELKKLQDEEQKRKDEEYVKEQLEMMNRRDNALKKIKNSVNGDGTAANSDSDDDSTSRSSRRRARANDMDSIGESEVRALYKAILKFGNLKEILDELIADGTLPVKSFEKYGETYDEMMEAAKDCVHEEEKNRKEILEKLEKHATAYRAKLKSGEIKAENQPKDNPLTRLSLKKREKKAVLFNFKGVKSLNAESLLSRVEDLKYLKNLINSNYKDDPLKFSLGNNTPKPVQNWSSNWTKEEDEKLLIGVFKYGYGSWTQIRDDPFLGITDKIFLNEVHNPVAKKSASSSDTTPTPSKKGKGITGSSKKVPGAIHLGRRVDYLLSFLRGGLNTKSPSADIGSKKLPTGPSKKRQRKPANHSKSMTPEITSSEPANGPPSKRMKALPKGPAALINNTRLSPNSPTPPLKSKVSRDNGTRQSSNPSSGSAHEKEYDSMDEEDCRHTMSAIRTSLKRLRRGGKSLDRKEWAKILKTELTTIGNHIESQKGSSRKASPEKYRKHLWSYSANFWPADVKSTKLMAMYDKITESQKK

Chain of Sialic acid-binding Ig-like lectin 9 (Homo sapiens) (Q9Y336 whole entry): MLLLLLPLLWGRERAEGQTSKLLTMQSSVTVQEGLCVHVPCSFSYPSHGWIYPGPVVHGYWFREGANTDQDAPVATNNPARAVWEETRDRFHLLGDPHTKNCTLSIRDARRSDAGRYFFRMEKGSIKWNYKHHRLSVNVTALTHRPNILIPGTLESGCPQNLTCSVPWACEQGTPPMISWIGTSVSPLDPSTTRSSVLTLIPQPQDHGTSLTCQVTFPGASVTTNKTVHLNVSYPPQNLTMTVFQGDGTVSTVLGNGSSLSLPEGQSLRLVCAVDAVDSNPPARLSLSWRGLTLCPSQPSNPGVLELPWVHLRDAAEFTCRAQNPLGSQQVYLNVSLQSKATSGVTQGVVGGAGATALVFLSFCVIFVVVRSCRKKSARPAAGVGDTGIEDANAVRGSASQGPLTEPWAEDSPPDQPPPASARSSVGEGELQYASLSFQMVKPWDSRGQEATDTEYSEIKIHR
Chain of Protein translocase subunit SecA (Escherichia coli (strain K12)) (P10408 whole entry): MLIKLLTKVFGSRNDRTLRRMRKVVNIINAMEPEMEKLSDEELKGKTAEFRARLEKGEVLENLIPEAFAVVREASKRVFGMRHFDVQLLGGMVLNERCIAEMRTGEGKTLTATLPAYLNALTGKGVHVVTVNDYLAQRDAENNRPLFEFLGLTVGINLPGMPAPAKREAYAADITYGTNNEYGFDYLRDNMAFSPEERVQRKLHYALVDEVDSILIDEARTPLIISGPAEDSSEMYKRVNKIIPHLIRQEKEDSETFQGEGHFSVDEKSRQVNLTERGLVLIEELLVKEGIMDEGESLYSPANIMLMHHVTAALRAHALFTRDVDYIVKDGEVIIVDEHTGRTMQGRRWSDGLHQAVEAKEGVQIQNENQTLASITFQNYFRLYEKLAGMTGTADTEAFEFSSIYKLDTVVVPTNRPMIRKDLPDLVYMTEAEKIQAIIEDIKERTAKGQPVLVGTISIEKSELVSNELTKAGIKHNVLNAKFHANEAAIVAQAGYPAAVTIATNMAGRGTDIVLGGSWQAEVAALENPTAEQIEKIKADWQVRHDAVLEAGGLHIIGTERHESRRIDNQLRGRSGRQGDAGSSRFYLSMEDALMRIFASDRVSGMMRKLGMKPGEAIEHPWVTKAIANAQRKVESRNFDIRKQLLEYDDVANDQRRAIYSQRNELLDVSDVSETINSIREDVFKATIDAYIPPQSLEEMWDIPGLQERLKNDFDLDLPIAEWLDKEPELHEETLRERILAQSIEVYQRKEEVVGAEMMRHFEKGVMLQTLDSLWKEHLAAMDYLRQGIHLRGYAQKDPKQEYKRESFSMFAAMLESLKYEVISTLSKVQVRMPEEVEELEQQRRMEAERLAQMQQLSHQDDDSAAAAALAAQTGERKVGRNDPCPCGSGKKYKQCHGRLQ

SMILES | Percent Effect [1] | Percent Effect [2] | Percent Effect [3] | Percent Effect [4] | Percent Effect [5] | Percent Effect [6] | Percent Effect [7] | Percent Effect [8] | Percent Effect [9] | Percent Effect [10] | Percent Effect [11]
COC[C@H]1CCC[C@]12CN(C(=O)NCc1ccccc1)CCO2 | -5% | 20% | -4.55% | 9.51% | 2.75% | -7.22% | 13.5% | 2.52% | 3.17% | 10.3% | -9.21%
O=c1nc(CNc2ccccc2)[nH]n1Cc1ccccc1 | -3.5% | 7.89% | 10.7% | 0.216% | -4.58% | -1.18% | 19.5% | 3.25% | 9.57% | 13% | -4.75%
COCc1nc(N(C)C)ncc1C(=O)Nc1ccn(C)n1 | -6.73% | 12% | -5.52% | 4.28% | 1.38% | -7.22% | 5.36% | 0.526% | 4.23% | 10.3% | -10.2%
CC1=NN(c2ccc(C(=O)N3CCCC(n4ccnc4)C3)cc2)CC1 (configuration not stated) | -5.1% | 10.1% | -5.15% | 0.444% | 9.35% | -1.9% | -1.06% | 15.8% | 10.3% | 16.5% | -6.17%
CN(C)C(=O)Cc1nc(CN2CCn3c(nnc3C3CC3)C2)cs1 | -3.93% | 16.2% | 2.91% | 3.53% | 2.14% | -2.4% | 10.8% | 7.25% | 5.94% | 15.8% | -2.27%
Cc1cnn(CCNCc2nc(COc3ccc(F)cc3)no2)c1 | -2.17% | 2.63% | 1.92% | 0.726% | 0.94% | 1.92% | 12.7% | 11.9% | 4.41% | -29.3% | -8.97%
Cn1ccnc1CC1CCCN(C(=O)Nc2cccn(C)c2=O)C1 (configuration not stated) | -3.36% | 5.41% | -17.1% | 6.3% | 2.93% | 27.9% | 12.9% | 4.41% | 8.91% | 13.4% | -5.06%
CCc1n[nH]c(C2CN(Cc3nnc(C4CC4)n3C)CCO2)n1 (configuration not stated) | 0.518% | 20.8% | -9.24% | -6.88% | -1.08% | 3.16% | 12.7% | 30.4% | 2.86% | 9.41% | -17.9%
COc1ccc(-c2cc(C3CCCCCN3S(=O)(=O)N(C)C)on2)cc1 (configuration not stated) | -2.23% | -14.9% | 6.56% | -4.82% | 4.54% | -1.16% | 14.3% | 12.8% | -50.5% | -66.2% | -12.7%
Cc1csc(C2CCCCN2C(=O)CN(C)Cc2ccccc2)n1 (configuration not stated) | -1.2% | -1.27% | 11% | 7.48% | -1.33% | 3.23% | 0.515% | -0.936% | 1.04% | 2.53% | 7.65%
O=C1CC(c2ccccc2)c2snc(C(=O)O)c2N1 (configuration not stated) | -3.07% | 6.67% | -2.59% | -2.64% | 2.95% | 20.9% | 29.4% | 1.29% | 3.17% | 7.69% | -12%
CN1CCOC(CNCc2cccc(OCc3ccccn3)c2)C1 (configuration not stated) | -5.11% | 5.06% | -8.27% | 12.2% | 3.87% | -1.9% | -4.18% | -5.19% | 7.39% | 11.4% | -2.11%
CC(Cn1ccnc1)NC(=O)NCCc1ccccn1 (configuration not stated) | -1.01% | 21.1% | -0.947% | -4.27% | 1.69% | -2.3% | 21.2% | 6.74% | 5.39% | 21.9% | -8.97%
CCN1CCN(C2CCN(Cc3nc(-c4ccoc4)no3)CC2)C1=O | -8.04% | 2.6% | 7.03% | -5.89% | -5.24% | 1.07% | 0.676% | 23.7% | 1.94% | 0% | -2.83%
COc1ccc(CCN2CCC(N3CCN(C)C3=O)CC2)cc1 | -6.17% | 13% | 0.0857% | 0.317% | -1.87% | -4.98% | 8.45% | 4.3% | 4.85% | 12.2% | -7.97%
CCOCC(O)CN1CCN(C(=O)CC(C)(C)C)CC1 (configuration not stated) | -3.75% | -2.7% | -10.6% | 5.4% | -1.98% | 0.401% | -7.75% | 0.227% | 2.46% | 3.7% | 1.7%
Clc1ccc(CN2CCCC(Cn3cncn3)C2)c2ncccc12 (configuration not stated) | -5.66% | -7.79% | -0.804% | 1.38% | 0.688% | -1.38% | 12% | -2.35% | 4.3% | 3.7% | 3.92%
CC(=O)Nc1ccc(-n2ccc3nc(N4CCCC4)ncc3c2=O)cc1 | -3.46% | -9.33% | 1.45% | 1.82% | -2.36% | 0.88% | 3.14% | -5.51% | 1.06% | -7.69% | 3.54%
CC(C)(CNC(=O)OC(C)(C)C)NC(=O)C1CC(=O)N(C2CC2)C1 (configuration not stated) | -7.68% | -2.7% | -1.58% | -8.17% | -8.11% | -1.24% | 7.3% | 20.6% | -2.15% | 3.7% | -4.06%
Cn1c(CN2CCOC(c3nc(C(C)(C)C)n[nH]3)C2)nnc1C1CC1 (configuration not stated) | -7.68% | -26% | -4.74% | -20.2% | 7.35% | -8.63% | 4.93% | -6.09% | 3.81% | 18.8% | -22.6%
COCC(=O)N1CC[C@H]2C[C@H](C)O[C@@H]2C1 | -3.06% | 13.3% | 4.66% | -5.49% | 4.53% | -2.56% | 17.4% | -11.4% | 7.45% | 14.1% | -3.21%
CCc1ncc(C(=O)NCCNC(=O)Cc2ccc(F)cc2)s1 | -1.95% | 8% | -16.6% | 11.1% | 5.55% | 16.7% | 11.3% | -8.05% | 7.1% | 16.1% | -3.11%
